Laboratory results from PubChem BioAssay (Tox21).
Inconclusive results are not listed. Calls of active or inactive are those of the source. Unless noted, calls come from the whole dose curve; as a rule, active = well fitted curve in the direction sought with a large enough effect in the repeat runs; inconclusive = weak or mixed curves; inactive = no such curve, though single readings can be large; an effect the other way counts as inactive or inconclusive.

Assays:
[1] = target: Thyrotropin receptor (Homo sapiens) (UniProt P16473); test: qHTS assay to identify small molecule antagonists of the thyroid stimulating hormone receptor (TSHR) signaling pathway (AID 1259385; calls by dose curve; note: nearly all actives have a fitted effect of over 20% in size)
How it was run: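 TSHR-HEK293 cells (800/well) plated 18 h, then compounds with Ro20-1724 and TSH at 1.5 ng/mL final, 30 min at room temperature. cAMP quantified by HTRF (cAMP-d2/anti-cAMP-cryptate, 1 h); 15 concentrations in triplicate.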

[2] = qHTS assay to identify small molecule agonists of the estrogen receptor alpha (ER-alpha) signaling pathway in the presence of an antagonist - cell viability counter screen (AID 1259386);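 note: series mostly up to about 92 µM; cells exposed to compounds for 22 h at 37 °C before the viability read; nearly all actives have a fitted effect of over 30% in size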
How it was run: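 VM7Luc4E2, stripped-serum pre-culture 5 d; 24hr plating; +ICI-182,780 10.0nM final; cpds 15 conc, 22hr, 37C/5% CO2; CellTiter-Fluor added at 21hr, fluorescence 1hr later.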

[3] = target: Progesterone receptor (Homo sapiens) (UniProt P06401); test: qHTS assay to identify small molecule agonists of the progesterone receptor (PR) signaling pathway (AID 1346784; calls by dose curve; note: nearly all actives have a fitted effect of over 30% in size)
How it was run: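 Using charcoal-stripped serum (2%) to limit endogenous steroids, PR-UAS-bla HEK 293T cells received compounds for 16 hr at 37C after 6 hr plating; beta-lactamase FRET fluorescence was recorded following 2 hr substrate loading at room temperature.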

[4] = target: Progesterone receptor (Homo sapiens) (UniProt P06401); test: qHTS assay to identify small molecule antagonists of the progesterone receptor (PR) signaling pathway (AID 1346795; active = well fitted inhibition curve with a large enough effect in the signal ratio in the repeat runs, not every such curve was filed as active; the % refers to the signal ratio; note: potency is the fitted concentration of half-maximal effect)
How it was run: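 Inhibition of R5020-induced (1 nM final) beta-lactamase reporter signal in PR-UAS-bla HEK293T cells was scored by FRET fluorescence after overnight (16 hr) compound treatment.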

[5] = qHTS assay to identify small molecule antagonists of the progesterone receptor (PR) signaling pathway - cell viability counter screen (AID 1346798); note: series mostly up to about 92 µM; nearly all actives have a fitted effect of over 50% in size
How it was run: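 ATP content as viability readout: CellTiter-Glo luminescence, 30 min room temperature, in PR-UAS-bla HEK293T cells after 16 hr compound/R5020 treatment at 37C and 5% CO2.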

[6] = qHTS assay to identify small molecule agonists of the progesterone receptor (PR) signaling pathway - cell viability counter screen (AID 1346799; calls by dose curve; note: nearly all actives have a fitted effect of over 45% in size)
How it was run: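 Cytotoxicity in PR-bla HEK293T cells: 16 h compound, 37C; CellTiter-Glo added post-FRET read; luminescence after 30 min RT.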

[7] = qHTS assay to identify small molecule antagonists of the TGF-beta/Smad signaling pathway - cell viability counter screen (AID 1346824); note: nearly all actives have a fitted effect of over 50% in size
How it was run: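 SBE-bla HEK 293T cells, incubated overnight, then compound plus 0.25 ng/mL TGF-beta1 (stock added) for 5 hr at 37 C. Viability was read in the same wells by CellTiter-Glo luminescence after 30 min at room temperature.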

[8] = qHTS assay to identify small molecule agonists of the TGF-beta/Smad signaling pathway - cell viability counter screen (AID 1346829); note: top concentration of the series differs between compounds; nearly all actives have a fitted effect of over 45% in size
How it was run: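 Cytotoxicity counter screen: CellTiter-Glo luminescence (30 min, room temperature) measured in the SBE-bla HEK 293T reporter wells after 5 hr compound treatment at 37 C and the 2 hr substrate step.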

[9] = qHTS assay to identify small molecule agonists of the TGF-beta/Smad signaling pathway (AID 1346859; active = well fitted activation curve with a large enough effect in the signal ratio in the repeat runs, not every such curve was filed as active; the % refers to the signal ratio; note: series mostly up to about 77 µM)
How it was run: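 Stable Smad binding element-beta-lactamase HEK 293T cells; 5 hr compound exposure at 37 C under 5% CO2; 2 hr room-temperature substrate step; fluorescence excited at 405 nm, collected at 460 nm and 530 nm.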

[10] = target: Thyrotropin-releasing hormone receptor (Homo sapiens) (UniProt P34981); test: qHTS assay to identify small molecule antagonists of the thyrotropin-releasing hormone receptor (TRHR) signaling pathway (AID 1346877; active = well fitted inhibition curve with a large enough effect in the repeat runs, not every such curve was filed as active; note: series mostly up to about 51 µM)
How it was run: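 Intracellular calcium fluorescence, read kinetically every second over 3 min, reports TRH-evoked signalling in HEK293 cells carrying TRHR. Test compounds were added 5 min ahead of a 1 nM TRH challenge.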

[11] = target: Thyrotropin-releasing hormone receptor (Homo sapiens) (UniProt P34981); test: qHTS assay to identify small molecule agonists of the thyrotropin-releasing hormone receptor (TRHR) signaling pathway (AID 1346891; calls by dose curve;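 note: HEK293 cells expressing TRHR with calcium dye readout; series mostly up to about 58 µM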)
How it was run: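 In 1536-format, 1500 TRHR-Hek293 cells per well grew 18 h, took up calcium dye for 2 h at 37 °C, received compound, and were read kinetically; 15-point titrations, triplicates.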

[12] = Human pregnane X receptor (PXR) small molecule agonists, qHTS cell viability counter screen (AID 1346977); note: nearly all actives have a fitted effect of over 50% in size
How it was run: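 Readout is CellTiter-Fluor fluorescence from PXR-Luc HepG2 cells. Plated cells rested 5hr, then were treated with compounds for 24hr at 37C and 5% CO2, with reagent present during the last hour.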

[13] = Caspase-3/7 induction in HepG2 cells by small molecules, qHTS assay (AID 1346978); note: nearly all actives have a fitted effect of over 15% in size
How it was run: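 Wild-type HepG2 cells, 2,000/well, settled 5 hr at 37 C and 5% CO2, then compound-treated for 17 hr; caspase-3/7 activity read by luminescent Caspase-Glo 3/7 after 30 min at room temperature.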

[14] = Caspase-3/7 induction in CHO-K1 cells by small molecules, qHTS assay (AID 1346980); note: nearly all actives have a fitted effect of over 15% in size
How it was run: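 Wild-type CHO-K1 cells exposed to compounds for 17hr at 37 C, 5% CO2. Caspase-3/7 activity then measured by Caspase-Glo 3/7 luminescence after 30min at room temperature.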

[15] = Caspase-3/7 induction in HepG2 cells by small molecules, qHTS cell viability counter screen (AID 1346981); note: series mostly up to about 92 µM; nearly all actives have a fitted effect of over 30% in size
How it was run: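 HepG2, WT, 2,000 cells/well; 5 hr pre-incubation 37 C/5% CO2; compound pin-transferred from DMSO; 16 hr exposure; CellTiter-Fluor, 1 hr; fluorescence read.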

[16] = Caspase-3/7 induction in CHO-K1 cells by small molecules, qHTS cell viability counter screen (AID 1346979); note: nearly all actives have a fitted effect of over 35% in size
How it was run: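 To flag cytotoxic compounds, treated CHO-K1 wild-type cells were given CellTiter-Fluor at 16hr and read fluorescently after 1hr at 37C; the caspase-3/7 luminescence was measured in these same wells.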

[17] = target: Nuclear receptor subfamily 1 group I member 2 (Homo sapiens) (UniProt O75469); test: Human pregnane X receptor (PXR) small molecule agonists, qHTS assay (AID 1346982); note: nearly all actives have a fitted effect of over 35% in size; note: potency is the fitted concentration of half-maximal effect
How it was run: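 Luciferase signal from ONE-Glo (30 min, room temperature) measured activation of hPXR-driven CYP3A4 reporter expression in PXR-Luc HepG2 cells treated with compounds for 24 hr at 37 C.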

[18] = target: Nuclear receptor subfamily 1 group I member 2 (Rattus norvegicus) (UniProt Q9R1A7); test: Rat pregnane X receptor (rPXR) activation by small molecules, qHTS assay (AID 1346983); conditions: rPXR luciferase reporter cells, One-Glo luminescence, 24 h; hits give high values; note: nearly all actives have a fitted effect of over 20% in size
How it was run: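 Cell-based rPXR activation assay: rPXR cells, 2,000 per well, rested 5hr at 37 C, then exposed to compounds in DMSO for 24 hr at 37 C. Luciferase activity read by One-Glo luminescence after 30 min at room temperature.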

[19] = target: Nuclear receptor subfamily 1 group I member 2 (Homo sapiens) (UniProt O75469); test: CYP3A4 induction through human pregnane X receptor (PXR) by small molecules, qHTS assay (AID 1346984); note: nearly all actives have a fitted effect of over 40% in size
How it was run: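 Luminescence readout: luciferase signal after One-Glo (30 min, room temperature), following 3 h at 37C with 3uM final Luciferin-IPA P450 substrate. Cells were DPX-2 (HepG2, PXR/CYP3A4-luc co-transfected) dosed for 24 h.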

[20] = target: Nuclear receptor subfamily 1 group I member 2 (Homo sapiens) (UniProt O75469); test: Human pregnane X receptor (PXR) activation by small molecules, qHTS assay (AID 1346985); note: nearly all actives have a fitted effect of over 40% in size
How it was run: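 DPX-2 cells (HepG2 co-transfected with a PXR response element and a CYP3A4-promoter luciferase construct) were seeded at 2,000 per well, rested 5 hr at 37C, then exposed to DMSO-dissolved compounds for 24 hr. Activation was read as luciferase luminescence.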
% is set by controls: 0 for no effect and ±100 for the full control effect.

Thyrotropin-releasing hormone receptor (Homo sapiens), sequence (P34981 whole entry, looked up): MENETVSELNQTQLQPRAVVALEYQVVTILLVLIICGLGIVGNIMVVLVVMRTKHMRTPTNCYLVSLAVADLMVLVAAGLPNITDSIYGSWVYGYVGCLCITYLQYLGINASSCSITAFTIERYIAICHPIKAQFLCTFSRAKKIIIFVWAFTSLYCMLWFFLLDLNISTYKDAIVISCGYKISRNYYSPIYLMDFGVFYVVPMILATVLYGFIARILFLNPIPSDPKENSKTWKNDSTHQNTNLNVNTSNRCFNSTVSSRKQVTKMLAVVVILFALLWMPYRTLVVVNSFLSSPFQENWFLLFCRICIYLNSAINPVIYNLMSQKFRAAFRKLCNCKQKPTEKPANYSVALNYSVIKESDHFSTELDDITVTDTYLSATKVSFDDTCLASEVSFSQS
Nuclear receptor subfamily 1 group I member 2 (Homo sapiens), sequence (O75469 whole entry, looked up): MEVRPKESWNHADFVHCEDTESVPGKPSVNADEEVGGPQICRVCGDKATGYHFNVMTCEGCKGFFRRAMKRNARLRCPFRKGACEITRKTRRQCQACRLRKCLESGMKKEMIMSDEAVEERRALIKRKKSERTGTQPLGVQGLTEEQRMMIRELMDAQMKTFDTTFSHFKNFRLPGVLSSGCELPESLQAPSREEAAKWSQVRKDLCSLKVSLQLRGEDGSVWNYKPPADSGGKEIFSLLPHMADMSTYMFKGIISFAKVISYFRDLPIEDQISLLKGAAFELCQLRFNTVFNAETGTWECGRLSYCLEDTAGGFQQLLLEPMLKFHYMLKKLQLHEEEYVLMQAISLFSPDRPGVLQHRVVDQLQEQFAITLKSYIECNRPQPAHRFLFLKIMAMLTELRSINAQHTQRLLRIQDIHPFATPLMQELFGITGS
Progesterone receptor (Homo sapiens), sequence (P06401 whole entry, looked up): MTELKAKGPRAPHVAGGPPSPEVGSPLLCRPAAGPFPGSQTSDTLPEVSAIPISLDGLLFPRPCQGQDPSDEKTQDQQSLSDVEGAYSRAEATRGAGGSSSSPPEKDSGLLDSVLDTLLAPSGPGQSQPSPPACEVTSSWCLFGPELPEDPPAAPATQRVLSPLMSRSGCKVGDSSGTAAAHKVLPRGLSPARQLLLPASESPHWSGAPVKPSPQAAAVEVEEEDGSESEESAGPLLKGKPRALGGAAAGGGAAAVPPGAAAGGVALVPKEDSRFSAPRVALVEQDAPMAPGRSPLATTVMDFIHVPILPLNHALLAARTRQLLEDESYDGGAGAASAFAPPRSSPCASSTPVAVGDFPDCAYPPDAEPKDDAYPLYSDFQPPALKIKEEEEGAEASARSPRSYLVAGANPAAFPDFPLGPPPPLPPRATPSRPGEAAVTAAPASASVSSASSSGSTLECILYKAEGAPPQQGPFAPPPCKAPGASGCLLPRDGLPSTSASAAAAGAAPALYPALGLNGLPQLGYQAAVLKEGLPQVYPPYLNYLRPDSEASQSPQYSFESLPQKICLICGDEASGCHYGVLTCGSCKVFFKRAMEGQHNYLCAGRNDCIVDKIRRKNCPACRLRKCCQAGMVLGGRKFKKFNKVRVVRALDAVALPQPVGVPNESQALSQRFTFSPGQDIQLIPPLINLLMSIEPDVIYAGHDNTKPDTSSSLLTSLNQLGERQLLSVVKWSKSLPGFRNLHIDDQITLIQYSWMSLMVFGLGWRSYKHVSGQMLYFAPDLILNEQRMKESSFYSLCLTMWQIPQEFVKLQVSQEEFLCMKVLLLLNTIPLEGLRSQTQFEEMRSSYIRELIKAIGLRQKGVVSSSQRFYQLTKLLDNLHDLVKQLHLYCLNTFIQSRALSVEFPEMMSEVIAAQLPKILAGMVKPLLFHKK
Thyrotropin receptor (Homo sapiens), sequence (P16473 whole entry, looked up): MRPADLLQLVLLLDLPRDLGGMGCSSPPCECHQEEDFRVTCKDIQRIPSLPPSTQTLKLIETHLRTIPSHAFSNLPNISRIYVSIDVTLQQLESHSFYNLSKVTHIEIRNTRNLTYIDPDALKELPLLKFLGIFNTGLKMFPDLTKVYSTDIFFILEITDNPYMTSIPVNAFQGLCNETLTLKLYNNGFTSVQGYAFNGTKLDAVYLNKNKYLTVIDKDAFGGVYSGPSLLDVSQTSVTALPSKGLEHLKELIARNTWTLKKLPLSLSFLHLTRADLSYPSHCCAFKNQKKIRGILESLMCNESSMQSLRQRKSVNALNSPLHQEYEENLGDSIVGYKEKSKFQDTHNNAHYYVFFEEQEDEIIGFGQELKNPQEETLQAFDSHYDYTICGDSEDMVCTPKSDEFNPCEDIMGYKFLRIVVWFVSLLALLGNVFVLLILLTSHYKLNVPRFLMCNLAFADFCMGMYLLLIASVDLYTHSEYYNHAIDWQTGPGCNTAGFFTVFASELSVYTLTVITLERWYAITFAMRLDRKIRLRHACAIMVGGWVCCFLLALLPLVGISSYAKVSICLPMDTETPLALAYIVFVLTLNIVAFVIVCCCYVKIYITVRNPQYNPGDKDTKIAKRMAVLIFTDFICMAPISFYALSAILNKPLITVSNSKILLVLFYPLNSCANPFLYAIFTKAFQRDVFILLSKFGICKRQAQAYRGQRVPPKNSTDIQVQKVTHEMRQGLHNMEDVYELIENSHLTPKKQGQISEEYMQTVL
Nuclear receptor subfamily 1 group I member 2 (Rattus norvegicus), sequence (Q9R1A7 whole entry, looked up): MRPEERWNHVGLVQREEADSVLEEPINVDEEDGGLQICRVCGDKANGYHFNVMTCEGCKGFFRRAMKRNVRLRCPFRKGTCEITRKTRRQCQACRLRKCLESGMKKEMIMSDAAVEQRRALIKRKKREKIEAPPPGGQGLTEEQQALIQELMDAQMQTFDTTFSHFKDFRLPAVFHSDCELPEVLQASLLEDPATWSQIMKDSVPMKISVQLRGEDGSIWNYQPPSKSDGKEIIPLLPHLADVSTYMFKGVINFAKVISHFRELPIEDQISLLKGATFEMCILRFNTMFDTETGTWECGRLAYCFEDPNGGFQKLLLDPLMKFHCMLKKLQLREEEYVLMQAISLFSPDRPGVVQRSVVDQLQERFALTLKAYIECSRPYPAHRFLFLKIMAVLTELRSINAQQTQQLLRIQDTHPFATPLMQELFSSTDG

CCOC(=O)C(SP(=S)(OC)OC)c1ccccc1 (stereo not drawn)
inactive: outcome [1] | Potency [2] | Potency [3] | Potency [5] | Potency [6] | outcome [7] | Potency [8] | outcome [9] | Potency [10] | outcome [11] | Potency [12] | outcome [13] | outcome [14] | Potency [15]
active: Potency [4] 48.6 µM

CCCN1CCC[C@@H]2Cc3nc(N)ncc3C[C@H]21
inactive: outcome [1] | Potency [2] | Potency [3] | Potency [4] | Potency [5] | Potency [6] | outcome [7] | Potency [8] | outcome [9] | Potency [10] | outcome [11] | Potency [12] | outcome [13] | Potency [16] | outcome [14] | Potency [17] | max activation [18] -1.3% | Potency [19] | Potency [20]

O=C(Cl)C(Cl)(Cl)Cl
active: Potency [17] 43.5 µM
inactive: outcome [1] | Potency [2] | Potency [3] | Potency [4] | Potency [5] | Potency [6] | outcome [7] | Potency [8] | outcome [9] | Potency [10] | outcome [11] | Potency [12] | outcome [13] | Potency [16] | outcome [14] | Potency [15]

CN1C(=O)COc2c(C(=O)NC3CN4CCC3CC4)cc(Cl)cc21 (stereo not drawn)
inactive: outcome [1] | Potency [2] | Potency [3] | Potency [4] | Potency [5] | Potency [6] | outcome [7] | Potency [8] | outcome [9] | Potency [10] | outcome [11] | Potency [12] | outcome [13] | Potency [16] | outcome [14] | Potency [15] | Potency [17] | max activation [18] -0.408% | Potency [19]

O=[N+]([O-])c1cccc(CCl)c1
inactive: outcome [1] | Potency [2] | Potency [3] | Potency [4] | Potency [5] | Potency [6] | outcome [7] | outcome [9] | Potency [10] | outcome [11] | Potency [12] | outcome [13] | Potency [16] | outcome [14] | Potency [15]

COP(=O)(O)OC
inactive: outcome [1] | Potency [2] | Potency [3] | Potency [4] | Potency [5] | Potency [6] | outcome [7] | outcome [9] | Potency [10] | outcome [11] | Potency [12] | outcome [13] | Potency [16] | outcome [14] | Potency [15] | Potency [17]

COc1cc(CCN)cc(OC)c1OC
inactive: outcome [1] | Potency [2] | Potency [3] | Potency [4] | Potency [5] | Potency [6] | outcome [7] | outcome [9] | Potency [12] | outcome [13] | Potency [16] | outcome [14] | Potency [15] | Potency [17]

COC(=O)c1ccc(CBr)cc1
inactive: outcome [1] | Potency [2] | Potency [3] | Potency [4] | Potency [5] | Potency [6] | outcome [7] | outcome [9] | Potency [10] | outcome [11] | Potency [12] | outcome [14] | Potency [15]
